Pf Dd2 growth: qHTS Primary assay for Inhibitors of Plasmodium falciparum Dd2 growth in vitro | hit rate 4.3% among 120,000 | P. falciparum Dd2 growth, SYBR Green, 72 h | Potency, µM (series often up to 28.9 µM), for inactives: at the top dose activity, negative = inhibition, most hits filed as inhibitors; active = well fitted inhibition curve with a large enough effect;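 note: plate controls were DMSO vehicle for no effect and reference drug for full effect; nearly all actives have a fitted effect of over 65% in size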
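Readout: SYBR Green fluorescence, 485 nm excitation, 535 nm emission, after ~16 h lysis at 37C. Before that, Dd2-infected red cells (2.5% hematocrit) grew 72 h with compound, 29 uM top final concentration.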
An asterisk follows results filed as active; i = inactive; [ ] = another dose, or the depositor's remark. The sample as a whole holds a higher share of hits than the screen did. Potency is the fitted concentration of half-maximal effect.

SMILES | Pf Dd2 growth
CCC(C)NC(=O)C(NC(=O)c1cccc(OC)c1)C1CCN(C(=O)C2CC2)CC1 (configuration not stated) | 1%
Cc1ccc(NC(=O)Cn2cc(C(=O)C3CC3)c3ccccc32)cc1C | 314%[5.79 µM]
COc1ccc(-c2nc3cnccn3c2NCCC(=O)Nc2ccc(C)cc2C)cc1 | i
O=C(Cc1cccnc1)N1CCC(N2C(=O)C(OCC3CC3)C23CCCCC3)CC1 (configuration not stated) | -28%
COc1ccc(NC(=O)CSc2nncn3c2cc2oc(C)cc23)cc1OC | 13%
CCOCCCNC(=O)C1CCN(c2nc3ccc(Cl)cc3[nH]2)CC1 | i
CCN(c1ccccc1)c1nnc(NC(=O)Nc2ccc(Br)c(C)c2)s1 | 2%
Cc1cc(C)c2c(=O)cc(C(=O)Nc3c(C)n(C)n(-c4ccccc4)c3=O)oc2c1 | 30%
COc1ccc(OC)c(CCNC(=O)c2cc3c(-c4ccccc4F)nn(C)c3s2)c1 | i
CCN(CC)CCCNC(=O)c1nn(-c2ccc(OC)cc2)c(=O)c2c1c1ccccc1n2C | 6%
Clc1ccc(-c2noc(-c3cccnc3NCc3ccco3)n2)cc1 | 21%
CN(C)C(=O)N1CCC2(CC1)CN(C(=O)CCc1c[nH]c3ccccc13)Cc1ccccc1O2 | 5µM*
Cn1cc(S(=O)(=O)c2ccccc2)c(=O)c2cc(F)c(N3CCCCC3)cc21 | 1%
O=C(Nc1ccccc1CCc1ccccn1)C1CCN(c2cnn(Cc3ccccc3)c(=O)c2)C1 (configuration not stated) | 4.5µM*
COc1cccc(CNC(=O)c2cc3c(s2)-c2ccccc2OC3)c1 | 17%
CCC(=O)Nc1cccc(C2OC(=O)N(Cc3ccc(C)cc3)C2C(=O)NCC2CCCO2)c1 (configuration not stated) | i
CC1=C[C@@H](CN2CCC(C(N)=O)CC2)[C@H](C(C)C)C[C@H]1Cc1nnc(-c2ccc(N(C)C)cc2)o1 | 3.5µM*
Cc1ccc(-c2cn3c(n2)sc2cc(C(=O)NCCCc4ccccc4)ccc23)c(C)c1 | 5µM*
CCOC(=O)N1CCN(C2CCCN(Cc3cc(C)ccc3-n3cccn3)C2)CC1 (configuration not stated) | 10µM*
COc1ccccc1Nc1ncc2c(n1)CCN(Cc1ccc(C)s1)C2 | 69%
CCOc1ccc(CC(=O)N2CCc3cc(OC)c(OC)cc3C2COc2ccc3c(C)cc(=O)oc3c2)cc1 (configuration not stated) | 4µM*
CC(C)N1CCC(C(=O)NC(CCn2ccnc2)c2ccccc2)CC1 (configuration not stated) | -16%
CCCOC(=O)C(C)n1nnc2sc(-c3ccccc3)cc2c1=O (configuration not stated) | 17%
CCOc1cccc(-c2nc(C(=O)Nc3ccc(OC)cc3)cs2)c1 | 24%
O=C(NC1CCNCC1)C1CCN(c2nc(-c3ccccc3)nc3c2CCC3)CC1 | -11%
SMILES | Pf Dd2 growth
Cc1ccc(-n2c(C3CCN(C(=O)COc4ccc(F)cc4)CC3)n[nH]c2=O)cc1 | -15%
Cc1ccc([S+](=O)([O-])N2CCCC(c3nn(-c4ccc(Cl)cc4)c(=O)[nH]3)C2)cc1 (configuration not stated) | -21%
O=C(COc1ccccc1)N1C[C@@H](CO)[C@H](c2ccncc2)C1 | i
COCC(=O)NC[C@@H]1C=C(C)[C@H](Cc2nc3ccc(Cl)cc3[nH]2)C[C@H]1C(C)C | 2.5µM*
O=C(CSCc1ccc(F)cc1)N1CCN(c2ccccc2F)CC1 | 68%
Cc1cc(C(=O)N2CCCC(c3nccn3Cc3ccccn3)C2)c(C)o1 (configuration not stated) | -10%
CCn1ccc(C(=O)N2CC(C(=O)N(C)C)C3(CCOCC3)C2)n1 (configuration not stated) | 10%
Cc1ccccc1CSCc1ccc(C(=O)NCCc2ccccc2)o1 | 20%
CCOC(=O)N1CCC(NC(=O)c2cnn(-c3ccc(OC)cc3)c2C2CCN(C(=O)OC(C)(C)C)CC2)CC1 | 8.9µM*
CC(=O)NC1(C)CCCN(c2ccc(Oc3ccccc3)cc2)C1 (configuration not stated) | 18%[44.1 µM]
CCOc1ccc(N(CC(=O)Nc2cc(OC)cc(OC)c2)S(=O)(=O)c2c(C)[nH]c(=O)[nH]c2=O)cc1 | -21%
COc1ccc(F)c(CN2CCCC3(CCN(c4cc(C)nc(N)n4)C3)C2)c1 (configuration not stated) | 4µM*
O=C(Cn1cccc1-c1nc(-c2ccccc2)no1)NCc1ccccc1Cl | 10µM*
O=C(O)CC1(CC(=O)N2CC[C@H]3NC(=O)N(c4ccc(Oc5ccccc5)cc4)C(=O)[C@H]32)CCCC1 | i
COc1ccc(/C=C\C(=O)NC2CC(=O)N(c3ccc(F)cc3)C2)cc1OC (configuration not stated) | 29%
O=C(c1ccccc1Cl)N1CCCCC12Cc1ccccc1NC2=O (configuration not stated) | i
CCOc1ccc(C(=O)N2CCC3(CC2)N(CCOC)C(=O)CS3(=O)=O)cc1 | 7%
COCCOC1CN(C2CCN(Cc3ccncc3)CC2)C12CCCCC2 (configuration not stated) | i
COC(=O)[C@@H]1Cc2c([nH]c3ccccc23)[C@H]2C[C@H](N3CCCCC3)C[C@@H](c3ccccc3F)N21 | 1.4µM*
O=C(Nc1cc(-c2nc3cc(Cl)ccc3o2)ccc1Cl)c1cc([N+](=O)[O-])ccc1N1CCOCC1 | 6%
CCC1CCCCN1CCCNC(=O)c1ccc2c(c1)N(Cc1cccc(Cl)c1)C(=O)c1ccccc1S2(=O)=O (configuration not stated) | -6%
CCNC(=O)NCC1c2cc(OC)c(OC)cc2CCN1C(=O)Nc1ccccc1OC (configuration not stated) | i
CNc1ccc(-c2noc([C@@H]3CCCN3Cc3cnc4ccccc4c3)n2)cn1 | -24%[44.1 µM]
O[C@H]1[C@H](NCc2cnc3ccccc3c2)[C@@H](c2ccc(N3CCOCC3)nc2)C[C@H]1O | -14%[44.1 µM]
CC(=O)c1cccc(NC(=O)O[C@H]2COCCN(c3nc4ccccc4o3)C2)c1 | i
SMILES | Pf Dd2 growth
CC1CCc2nc3ncn(CC(=O)Nc4cccc(C#N)c4)c(=O)c3cc2C1 (configuration not stated) | 39%
O=[S+]1([O-])NCC2(CCN(CC3CCCCC3)C2)Nc2ccccc21 (configuration not stated) | 4.5µM*
COCC1(CNCc2cn(C)c3ccccc23)C[C@@H](O)[C@@H](O)C1 (some centres not stated) | i
Cc1cccc(NC(=O)Cn2c(=O)n(Cc3ccc(C(=O)NCc4ccc5c(c4)OCO5)cc3)c(=O)c3ccccc32)c1 | 4µM*
COc1cccc(NS(=O)(=O)c2ccc3[nH]c4c(c3c2)CCCCCC4)c1 | -27%
O=C(c1cc2ccc3cccnc3c2[nH]1)N1CCN(c2cccc(Cl)c2)CC1 | i
COc1cc(C(=O)Nc2nc3c(s2)Cc2c(Br)ccc(OC)c2-3)cc(OC)c1OC | 3.2µM*
COc1ccc(-c2ccc3c(c2)C(=O)N2CCN(C(=O)C4CCNCC4)C[C@@H]2C(=O)N3)c(OC)c1 | -16%
O=C(C1CCCC1)N1CC2(CCNC2)OCc2ccccc21 (configuration not stated) | -11%
COCCNC(=O)CCc1nc2cccnc2n1Cc1ccc(OC)cc1 | 2%
CCc1ccc(NC(=O)CN(c2cc(C)cc(C)c2)S(=O)(=O)c2c(C)[nH]c(=O)[nH]c2=O)cc1 | 13%
Cc1noc(C)c1S(=O)(=O)N1CCC2(CC1)CC(OCC1CC1)CCO2 (configuration not stated) | 7%
Cc1ccc([C@@H]2CN(C(=O)CN3CCOC3=O)C[C@H]2NC(=O)C2CC2)cc1 | 5%
COc1ccc(CCNC(=O)CCCn2c(=O)c3cccn3c3cccnc32)cc1OC | 5%
COC(=O)C1=CN(CC(=O)Nc2ccc(C)cc2C)S(=O)(=O)N=C1C | 65%
COCc1nc(CCNC(=O)Cc2ccccc2)no1 | 45%
O=C1c2cnc(Cc3ccccc3)nc2OCCN1c1cccc(C(F)(F)F)c1 | i
Cc1ccc(CNc2ccc(-c3nc(C(C)C)no3)cc2[N+](=O)[O-])cc1 | 12%
Cc1cc(C)cc(NC(=O)CCCn2c3ccccc3c(=O)c3ccccc32)c1 | 10µM*
Cc1ccc(-n2c(C3CCN(C(=O)c4cccc(C)c4)CC3)n[nH]c2=O)cc1 | -2%
